Among all 16,000 compounds or so, about 5,100 (32%) were called active. Roughly 25% stayed inconclusive and do not appear here. The list shows a part of the results. Unmarked numbers belong to inactive results. Calls come from the whole dose curve; as a rule, active = well fitted curve in the direction sought with a large enough effect; inconclusive = small, poorly fitted or top-dose-only effect, or effect the other way; inactive = no such curve, though single readings can be large or run the other way.
Target: Cytochrome P450 3A4 (Homo sapiens) (UniProt P08684)
Sequence (P08684 whole entry, looked up): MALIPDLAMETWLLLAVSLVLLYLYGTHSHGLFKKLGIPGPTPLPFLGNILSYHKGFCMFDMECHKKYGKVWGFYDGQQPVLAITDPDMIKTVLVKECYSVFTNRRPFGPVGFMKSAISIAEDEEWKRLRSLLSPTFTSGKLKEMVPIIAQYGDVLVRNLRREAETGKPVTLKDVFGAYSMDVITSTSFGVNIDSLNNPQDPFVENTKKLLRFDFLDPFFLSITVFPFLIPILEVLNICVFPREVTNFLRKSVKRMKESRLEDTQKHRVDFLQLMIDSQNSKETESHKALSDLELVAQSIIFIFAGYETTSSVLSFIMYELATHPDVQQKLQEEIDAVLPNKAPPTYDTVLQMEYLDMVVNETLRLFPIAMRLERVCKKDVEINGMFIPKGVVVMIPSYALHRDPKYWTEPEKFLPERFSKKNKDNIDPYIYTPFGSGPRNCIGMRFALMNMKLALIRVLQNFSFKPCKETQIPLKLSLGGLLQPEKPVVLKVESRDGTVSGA
Experiment: Cytochrome panel assay with activity outcomes
Conditions: recombinant CYP, pro-luciferin dealkylation, luminescence, p450-cyp3a4; series mostly up to 57.1 µM
% is set by controls: 0 for no effect and ±100 for the full control effect.

| SMILES | AC50 | activity, negative = inhibition |
| --- | --- | --- |
| Cc1cc(C(=O)N[C@H](c2ccccc2)[C@@]2(C)C[C@@H]2[C@@H](C)C(=O)Nc2ccc3ccccc3c2)n(C)n1 | 0.794 µM (active) |  |
| COc1cccc(Cn2c(=O)c(-c3ccccc3)nc3cnc(N(C)C)nc32)c1 | 6.31 µM (active) |  |
| CC1CC(C)CN(C(=O)CSc2nnc(CSc3ncccn3)n2C)C1 (stereo not given) |  | 3.75% [at 2.29 µM] |
| Cc1cc(C)c(-c2cc([C@H](C)O/N=C3/[C@H]4OC4[C@@H](O)[C@H]4[C@H]3CCn3c(=O)n(-c5ccccc5)c(=O)n34)on2)c(C)c1 (stereo not given in full) |  | -41% [at 11.4 µM] |
| Cc1nc2nc(-c3ccc(Cl)cc3)nn2c(C)c1Cl | inactive |  |
| N#CCCn1c(=O)cnc2cnc(N3CCNCC3)nc21 | inactive |  |
| COc1ccc(N2C(=O)CCC(C(=O)Nc3ccccn3)C2c2ccc(OC)c(OC)c2)cc1 (stereo not given) | 20 µM (active) |  |
| CCC(C)C(NS(=O)(=O)c1ccc(C)cc1)C(=O)Oc1ccc2c3c(c(=O)oc2c1)CCC3 (stereo not given) | 7.94 µM (active) |  |
| O=C(O)CNCCc1ccccc1 |  | -11.1% [at 11.4 µM] |
| Brc1cc2c(cc1/C=N/Nc1nc(N3CCCC3)nc(N3CCOCC3)n1)OCO2 | 2.82 µM (active) |  |
| CC(=O)Nc1ccc(NCN2C(=O)C3C4CCC(C4)C3C2=O)cc1 (stereo not given) | inactive |  |
| COC(=O)c1cnn(C(=O)c2cc(OC)ccc2Br)c1N | 28.2 µM (active) |  |
| O=Nc1c(O)n(Cc2ccc(Cl)cc2)c2ccccc12 | 17.8 µM (active) |  |
| O=c1c2ccccc2nnn1CSc1ccc2c(c1)OCCO2 | inactive |  |
| COC(=O)c1cc2c(ccn2-c2ccc(F)cc2)n1CC(C)C | inactive |  |
| COc1ccc(Oc2c(Cl)cnn(-c3ccccc3)c2=O)cc1 | 14.1 µM (active) |  |
| COC(=O)[C@@H]1C[C@H]1[C@@H](NC(C)=O)c1ccccc1 | inactive |  |
| c1ccc(C(CCN2CC3CCC(CC3)C2)c2ccccc2)cc1 |  | -1.84% [at 11.4 µM] |
| CCOC(=O)c1c(C)[nH]c(C)c1C(=O)COC(=O)c1ccc(S(=O)(=O)N(CC)CC)cc1 | 0.282 µM (active) |  |
| O=S(=O)(c1ccccc1)N1CCC2(CCCN(c3cccc(-c4ccccc4)c3)C2)CC1 | 3.98 µM (active) |  |
| O=C(CCc1ccc(O)cc1)c1c(O)cc(O)cc1O | 10 µM (active) |  |
| CCCc1nnc(SCC(=O)N2CCCCC2C)n1CC1CCCO1 (stereo not given) | 12.6 µM (active) |  |

| SMILES | AC50 | activity, negative = inhibition |
| --- | --- | --- |
| CC[C@H](CO)NCCN[C@@H](CC)CO |  | 4.95% [at 25.6 µM] |
| CCCNC1CCS(=O)(=O)C1 (stereo not given) | inactive |  |
| Clc1ccccc1-c1nc(NCc2cccnc2)c2ccccc2n1 | 2.51 µM (active) |  |
| Cc1ccc(NC(=O)c2c(C(F)(F)F)nn(C)c2SCc2cccc(C(F)(F)F)c2)cc1C | 3.16 µM (active) |  |
| O=C1C2C3C=CC(C2C(=O)N1CN1CCOCC1)C1C2C(=O)N(CN4CCOCC4)C(=O)C2C31 (stereo not given) |  | -1.18% [at 11.4 µM] |
| CCCCNC(=O)C1CCN(Cc2ccccn2)CC1 | inactive |  |
| Clc1ccc(-c2noc(CN3CCCCC3)n2)cc1 |  | -11.9% [at 11.4 µM] |
| N[C@H](CCC(=O)NCS(=O)(=O)O)C(=O)O | inactive |  |
| CCc1ccc(OCC(=O)OC2CCS(=O)(=O)C2)cc1 (stereo not given) | inactive |  |
| COc1ccc(CCN(C)Cc2ccc(OCc3ccccc3)c(OC)c2)cc1OC | 0.631 µM (active) |  |
| Cc1nc2c3cnn(-c4ccc(C)c(C)c4)c3ncn2n1 | 17.8 µM (active) |  |
| O=C(O)C/C(=C\c1ccco1)C(=O)O |  | -18.3% [at 11.4 µM] |
| CC(CC(=O)O)CC(=O)Nc1ccc(S(N)(=O)=O)cc1 (stereo not given) |  | -4.05% [at 2.29 µM] |
| CCOC(=O)C1=C(C)C(c2ccccc2OC)NC(=S)N1 (stereo not given) |  | -19.1% [at 2.29 µM] |
| CCc1cc(C(c2ccccc2OC)N2CCOCC2)c(NC(=O)c2ccccc2)s1 (stereo not given) | 4.47 µM (active) |  |
| COc1ccc(S(=O)(=O)N2CCC(N3CCCCC3)CC2)cc1 | inactive |  |
| CCCCC(=O)Nc1ccc(C(=O)NNC(=O)CCc2ccccc2)cc1 | inactive |  |
| CCOc1ccc2ccccc2c1C(=O)N[C@@H]1C(=O)N2[C@@H]1SC(C)(C)[C@@H]2C(=O)O | inactive |  |
| O=C1OCCC1Sc1nnnn1-c1ccccc1 (stereo not given) | inactive |  |
| COc1ccc2[nH]cc(CCNc3ncnc4ccc(-c5ccccc5CN(C)C)cc34)c2c1 | 1.58 µM (active) |  |
| C[C@@H](CCc1ccccc1)NC[C@H](O)c1ccc(O)c(C(N)=O)c1 | inactive |  |
| O=C(Nc1cccc(F)c1)N1CCC2(CC1)CCN(C(=O)c1cnccn1)CC2 | inactive |  |

| SMILES | AC50 | activity, negative = inhibition |
| --- | --- | --- |
| COc1ccc(C(=O)NC2CCN(C(=S)Nc3cccc(C)c3)CC2)cc1 | 15.8 µM (active) |  |
| O=C(O)c1cccc(N2CCCC2=O)c1 | 8.91 µM (active) |  |
| CC(C)Cn1c(-c2ccc(Cl)cc2)cnc1SCC(=O)N1CCOCC1 |  | -5.92% [at 2.29 µM] |
| Cc1c(C(=O)NN2CCN(C)CC2)cccc1[N+](=O)[O-] | inactive |  |
| CCOC(=O)C1=C(O)C(Nc2nccs2)(C(F)(F)F)N=C1C (stereo not given) | 14.1 µM (active) |  |
| COc1cc(C(=O)NC(=S)Nc2ccc(Cl)c(C(=O)O)c2)cc(OC)c1OC |  | -9.66% [at 11.4 µM] |
| O=C(Nc1cccc(F)c1)N1CCCC2(CCN(S(=O)(=O)c3ccccc3)CC2)C1 | 12.6 µM (active) |  |
| COC(=O)c1c(C)oc2ccc(N(C(=O)c3ccncc3)S(=O)(=O)c3ccccc3)cc12 | 7.08 µM (active) |  |
| C=CCn1c(=O)c2c(nc(-c3ccc(S(=O)(=O)O)cc3)n2C)n(C)c1=O | inactive |  |
| CCc1cc2c(nc1CC)CCN(CC/C(C)=N/O[C@@H]1O[C@H](COC(C)=O)[C@H](OC(C)=O)[C@H](OC(C)=O)[C@H]1OC(C)=O)C2 |  | -28.1% [at 11.4 µM] |
| COC(=O)c1ccc(NC(=O)Cn2nc(-c3ccncc3)nc2SCC(=O)Nc2nccs2)cc1 | 2 µM (active) |  |
| O=C1NCCCC1C(=O)Nc1ccccc1C(F)(F)F (stereo not given) | inactive |  |
| Cc1noc(C)c1C(=O)N1CCC[C@@]2(CCN(Cc3ccccc3)C2)C1 | 12.6 µM (active) |  |
| CCCOc1ccccc1-c1nc2n[nH]nc2c(=O)[nH]1 | inactive |  |
| CC(C)C(NC(=O)C1CCCCC1)C(=O)NC1CCN(Cc2ccccc2)CC1 (stereo not given) | inactive |  |
| CN(C(=O)c1cnc(N2CCN(c3ncccn3)CC2)c2ccccc12)c1ccc(Cl)cc1 |  | 28.1% [at 11.4 µM] |
| COc1ccccc1NC(=O)c1ccc(-n2cccn2)nc1 | inactive |  |
| CCCCNC(=O)NS(=O)(=O)c1cnccc1Sc1ccc(Cl)cc1 |  | -25.5% [at 2.29 µM] |
| CN1CCC(=C2c3ccccc3Sc3ccccc32)CC1 |  | 27.7% [at 25.6 µM] |
| Cc1noc(C)c1C(=O)N1CCC2(CCN(Cc3ccccc3)CC2)CC1 | inactive |  |
| CC(=O)NCCNc1ncncc1-c1ccccc1C | 2.51 µM (active) |  |
